Screening data (PubChem)
EPAC2 ant val: validation of human EPAC2 antagonists | Potency, µM (top dose mostly 112 µM), for inactives: at the top dose activity, negative = inhibition, hits mostly inhibitors | Q8WZA2 | actives 1.7% (n = 16,000) | AID 1645886 | EPAC2 Rap1B BODIPY-GDP exchange, fluorescence;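 further: 100% = activation by cAMP agonist control; nearly all actives have a fitted effect of over 40% in size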
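Fluorescent exchange read-out: 100 nM EPAC2 with 250 nM RAP1B–BODIPY-GDP and 50 uM GDP; BODIPY-GDP release lowers fluorescence. Read at 480/540 nm every 5 min for 30 min at room temperature; normalized to 6.5 mM cAMP.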
EPAC1 agonist: validation of human EPAC1 agonists | O95398 | EPAC1 Rap1b BODIPY-GDP exchange, fluorescence | Potency, µM, for inactives: max response, positive = active, most hits filed as activators | actives 1% (n = 16,000) | AID 1645883; further: nearly all actives have a fitted effect of over 70% in size
Target sequence (O95398 whole entry, looked up): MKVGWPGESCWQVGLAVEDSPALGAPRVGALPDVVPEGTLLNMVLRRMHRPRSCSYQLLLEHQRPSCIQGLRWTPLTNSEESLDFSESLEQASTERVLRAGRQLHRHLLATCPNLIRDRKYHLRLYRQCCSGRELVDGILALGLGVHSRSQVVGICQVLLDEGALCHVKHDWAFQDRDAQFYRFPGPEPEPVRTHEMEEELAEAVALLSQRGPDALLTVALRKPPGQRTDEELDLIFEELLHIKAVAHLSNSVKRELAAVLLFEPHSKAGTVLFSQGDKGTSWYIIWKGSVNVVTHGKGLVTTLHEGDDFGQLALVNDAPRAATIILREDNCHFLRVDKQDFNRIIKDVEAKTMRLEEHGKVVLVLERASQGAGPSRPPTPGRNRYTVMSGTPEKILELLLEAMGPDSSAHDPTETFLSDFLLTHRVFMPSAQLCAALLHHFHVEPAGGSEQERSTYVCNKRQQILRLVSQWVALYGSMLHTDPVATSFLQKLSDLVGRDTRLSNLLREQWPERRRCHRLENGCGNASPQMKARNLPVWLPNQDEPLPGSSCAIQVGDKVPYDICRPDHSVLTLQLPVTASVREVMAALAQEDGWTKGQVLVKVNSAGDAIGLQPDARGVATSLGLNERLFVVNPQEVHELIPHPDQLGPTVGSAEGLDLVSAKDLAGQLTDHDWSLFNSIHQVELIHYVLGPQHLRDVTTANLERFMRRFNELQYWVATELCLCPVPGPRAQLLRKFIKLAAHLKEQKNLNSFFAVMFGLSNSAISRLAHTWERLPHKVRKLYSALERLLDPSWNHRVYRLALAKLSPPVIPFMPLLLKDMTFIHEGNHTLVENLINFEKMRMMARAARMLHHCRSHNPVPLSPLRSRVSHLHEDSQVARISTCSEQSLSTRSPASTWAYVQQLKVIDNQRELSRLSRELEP
* marks the source's active call; other numbers are inactive results; i = inactive; ? = inconclusive; ! = not active in a repeat; [ ] = another dose, or the depositor's remark. The list is not random: actives were taken first. Their share in the collection is about 2.9%. The call rests on the fitted dose curve; in most records, active means well fitted curve in the direction sought with a large enough effect; inconclusive means small, poorly fitted or top-dose-only effect, or another doubt; inactive means no such curve, though single readings can be large; an effect the other way counts as inactive or inconclusive. Unless noted, on the % scale 0 is the no-effect control and ±100 the full control effect; potency means the concentration at half of the fitted maximal effect.

SMILES	EPAC2 ant val	EPAC1 agonist
Cc1ccc(SC[C@H](C)CN2CC[C@H](C)CCC2=O)cc1	?	-43%
COc1ccc(C(=O)N2CCC3(CCCN(c4ccccc4)C3)CC2)cc1	-20%	-20%
CCCCCCC(=O)O[C@H]1CC[C@H]2[C@@H]3CCc4cc(O)ccc4[C@H]3CC[C@]12C	-19%	-111%
CN1CCC(=C2c3ccccc3CCc3cccnc32)CC1	7%	6%
O=C(NCCN1Cc2ccccc2OC(c2ccsc2)C1)c1ccc2[nH]ccc2c1 (stereo not given)	-11%	30%
Cn1cnnc1Sc1ccc(CN2CCOc3ccc(C4=Cc5ccccc5C4)cc3C2)o1	?	-12%
Cc1[nH]c2ccccc2c1/C=C/c1ccnc2ccccc12	-5%	?
C=CC[C@@H]1/C=C(\C)C[C@H](C)C[C@H](OC)[C@H]2O[C@@](O)(C(=O)C(=O)N3CCCC[C@H]3C(=O)O[C@H](/C(C)=C/[C@@H]3CC[C@@H](O)[C@H](OC)C3)[C@H](C)[C@@H](O)CC1=O)[C@H](C)C[C@@H]2OC	79µM*	-64%
CC(=O)OC1c2c(ccc3ccc(=O)oc23)OC(C)(C)C1OC(=O)CC(C)C (stereo not given)	40µM*	-113%
COc1ccc2[nH]cc(CCNc3ccnc(-c4ccc(N(C)C)cc4)n3)c2c1	-27%	?
Cc1cc2c(c(-c3ccc(Cl)cc3)c1)OC(CNC(=O)CCC(=O)N(C)C)C2 (stereo not given)	?	-18%
COCC(=O)Nc1cc(C(=O)NC2Cc3ccccc3C2)cc2nc(-c3cccnc3)n(C)c12	-9%	4%
COc1cc(-c2ccc(N=Nc3ccc4c(S(=O)(=O)O)cc(S(=O)(=O)O)c(N)c4c3O)c(OC)c2)ccc1N=Nc1ccc2c(S(=O)(=O)O)cc(S(=O)(=O)O)c(N)c2c1O	28µM*!	5%
O=[N+]([O-])c1ccc2c(c1)C=CC2	?	30%
Cc1ccc(CNc2nc(CN3CCCCC3c3cccnc3)nc3ccccc23)o1 (stereo not given)	?	-9%
Cc1nc2sccn2c(=O)c1CCN1CCC(=C(c2ccc(F)cc2)c2ccc(F)cc2)CC1	50µM*!	?
CCCCCCCC/C=C\C/C=C\C/C=C\CCCC(=O)NCCO	-21%[11.4 µM]	-33%
Cn1cnnc1Sc1ccc(CN2CCOc3ccc(C4=Cc5ccccc5CC4)cc3C2)o1	?	21%
Cc1cccc(C(=O)NCc2nc(-c3cccc(NC(=O)C4CCCN(C)C4)c3)oc2C)n1 (stereo not given)	-12%	-4%
CCCN1CCC(=O)N([C@H](COc2ccccc2)Cc2ccccc2)CC1	16%	5%
CCC(C)[C@H]1COCCS(=O)(=O)N1Cc1ccccc1F (stereo not given in full)	?	-52%
COc1cc(O)c(C(=O)/C=C/c2ccc(OC)c(O)c2)c(OC)c1	-27%	100µM*
c1ccc2c(N3CCCCCC3)nc(CN3CCCCC3c3nccs3)nc2c1 (stereo not given)	20µM*	1%
O=C(NCC1Cc2cccc(-c3nccs3)c2O1)c1ccnc(Cl)c1 (stereo not given)	?	-19%
Cc1cnc(-n2ncc(C(=O)NCc3cccnc3)c2C)nc1-c1ccc(F)cc1	-14%	-15%
SMILES	EPAC2 ant val	EPAC1 agonist
CCCCC(=O)OCC(=O)[C@]1(O)Cc2c(O)c3c(c(O)c2[C@@H](O[C@H]2C[C@H](NC(=O)C(F)(F)F)[C@H](O)[C@H](C)O2)C1)C(=O)c1c(OC)cccc1C3=O	-4%	-8%
c1ccc(CCNc2nc(-c3ccccc3)cs2)cc1	-14%	100µM*
Cc1cc(/C=C/c2ccnc3ccccc23)ccc1N(C)C	150%	100µM*
COc1cc(Br)c(C[N+]2(CCOCCC3CCC4CC3C4(C)C)CCOCC2)cc1OC (stereo not given)	16%	-45%
CC(=O)c1ccc2oc3ccccc3c(=O)c2c1	18%	2%
CCN1CCN(C(=O)c2cc(NC(=O)COC)cc3nc(-c4ccncc4)n(C)c23)CC1	-25%	-20%
CSc1nnc(CCNC(=O)/C=C/c2cccc(F)c2)n1-c1ccc(F)cc1	-29%	-11%
Cc1cccc(CNc2nc(-c3cccc(NS(C)(=O)=O)c3)nc3ccccc23)c1	-29%	?
O=C1CC(c2ccc(O)cc2)Oc2ccccc21 (stereo not given)	?	-12%
O=c1c(O)cc(C2Oc3cc(O)cc(O)c3CC2O)cc2c(C3Oc4cc(O)cc(O)c4CC3O)cc(O)c(O)c12 (stereo not given)	20µM*	-33%
CC(C)C[C@H]1C(=O)N2CCC[C@H]2[C@]2(O)O[C@](NC(=O)[C@@H]3C=C4c5cccc6[nH]c(Br)c(c56)C[C@H]4N(C)C3)(C(C)C)C(=O)N12	-19%	112µM*!
COc1cccc(Nc2ncc3nc(-c4cccs4)c(=O)n(-c4ccccc4)c3n2)c1	355%	112µM*
Cc1ccc(C(=O)Nc2ccc(S(=O)(=O)O)c3cc(S(=O)(=O)O)cc(S(=O)(=O)O)c23)cc1NC(=O)c1cccc(NC(=O)Nc2cccc(C(=O)Nc3cc(C(=O)Nc4ccc(S(=O)(=O)O)c5cc(S(=O)(=O)O)cc(S(=O)(=O)O)c45)ccc3C)c2)c1	-8%	89µM*!
Oc1ccc(/C=C\c2cc(O)cc(O)c2)cc1	28µM*	-17%
